Assay outcomes as filed in PubChem.
PLC-beta3 inh = human PLC-beta3 inhibitors, primary screen, biochemical, fluorescence; 1-phosphatidylinositol 4,5-bisphosphate phosphodiesterase beta-3 (Homo sapiens), Q01970; Purified PLC-beta3, fluorogenic substrate; inhibition, % at 12.2 µM; hit rate 0.18% among 370,000; AID 720704, 2013; in the data active means inhibition above about 11%;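 further: 0% = median of compound wells on plate and 100% = full blocker control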
PLC-gamma1 inh = PLC-gamma1 enzyme inhibitors, primary screen, biochemical, fluorescence, purified enzyme | fluorogenic substrate | inhibition, % at 12.2 µM | hit rate 0.84% among 370,000 | AID 720700, 2013
Target sequence (P19174 whole entry, looked up): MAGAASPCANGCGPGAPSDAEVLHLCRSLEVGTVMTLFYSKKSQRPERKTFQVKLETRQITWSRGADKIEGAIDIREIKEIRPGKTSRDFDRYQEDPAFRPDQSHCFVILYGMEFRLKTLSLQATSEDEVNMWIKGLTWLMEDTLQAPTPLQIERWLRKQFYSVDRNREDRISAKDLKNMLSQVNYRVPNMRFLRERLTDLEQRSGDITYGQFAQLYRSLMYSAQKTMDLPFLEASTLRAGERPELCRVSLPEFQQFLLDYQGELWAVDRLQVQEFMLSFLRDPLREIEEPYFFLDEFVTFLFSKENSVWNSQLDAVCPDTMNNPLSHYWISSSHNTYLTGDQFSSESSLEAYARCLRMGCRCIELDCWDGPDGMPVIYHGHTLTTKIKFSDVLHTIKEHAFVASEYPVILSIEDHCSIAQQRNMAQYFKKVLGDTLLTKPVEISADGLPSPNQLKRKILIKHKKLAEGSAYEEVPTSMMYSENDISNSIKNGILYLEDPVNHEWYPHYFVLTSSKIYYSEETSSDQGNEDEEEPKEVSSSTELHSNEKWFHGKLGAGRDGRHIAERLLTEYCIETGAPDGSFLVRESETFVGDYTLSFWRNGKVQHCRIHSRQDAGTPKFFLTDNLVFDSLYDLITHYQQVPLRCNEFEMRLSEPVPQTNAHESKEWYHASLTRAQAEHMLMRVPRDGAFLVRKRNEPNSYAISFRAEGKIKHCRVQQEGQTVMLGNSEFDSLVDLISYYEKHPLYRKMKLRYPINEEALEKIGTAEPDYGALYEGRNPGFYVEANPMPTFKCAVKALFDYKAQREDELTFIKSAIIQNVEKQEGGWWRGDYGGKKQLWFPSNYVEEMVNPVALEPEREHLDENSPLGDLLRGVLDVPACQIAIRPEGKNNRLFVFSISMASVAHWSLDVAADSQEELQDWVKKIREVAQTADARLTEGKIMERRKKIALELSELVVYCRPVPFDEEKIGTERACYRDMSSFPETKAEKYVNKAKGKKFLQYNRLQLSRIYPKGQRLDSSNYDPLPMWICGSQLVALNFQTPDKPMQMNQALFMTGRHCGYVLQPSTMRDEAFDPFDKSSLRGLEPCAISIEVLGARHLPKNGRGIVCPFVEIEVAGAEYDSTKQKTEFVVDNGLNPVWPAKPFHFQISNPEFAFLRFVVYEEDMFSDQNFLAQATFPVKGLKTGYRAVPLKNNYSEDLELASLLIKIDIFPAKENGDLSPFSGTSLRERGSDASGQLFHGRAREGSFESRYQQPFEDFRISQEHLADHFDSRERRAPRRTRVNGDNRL
NPR1 activator = GC-A stimulated cGMP production enhancers – HEK293 GC-A cells, cGMP TR-FRET, EC30 ANP, primary screen | Atrial natriuretic peptide receptor 1 (Homo sapiens), P16066 | 0% at EC30 ANP, 100% saturating ANP | activation, % at 10 µM | hit rate 0.14% among 370,000; in the data active means activation above about 40%
GC-B act = human GC-B receptor activators, primary screen, HEK293 GC-B cells, cGMP TR-FRET, EC30 CNP. Atrial natriuretic peptide receptor 2 (Homo sapiens), P20594. 0% at EC30 CNP, 100% saturating CNP. activation, % at 10 µM. hit rate 0.11% among 370,000. AID 1920062, 2024;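 active means activation at 10 µM reaching about 35% in either raw or pattern-adjusted values, limit read from the data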
PLCgamma1 ctr = PLC-gamma1 enzyme inhibitors, counter-screen for PLC-beta3 inhibitor project, biochemical, fluorescence; shares compounds with PLC-gamma1 inh; purified PLC-gamma1, fluorogenic substrate; inhibition, % at 12.3 µM; hit rate 3.1% among 3,300; AID 743258, 2014
PLCbeta3 conf = PLC-beta3 inhibitor confirmation, biochemical, fluorescence, purified enzyme; fluorogenic substrate fluorescence; shares compounds with PLC-gamma1 inh; hit rate 1% among 3,300; inhibition, % at 12.3 µM; in the data active means inhibition above about 11%
* = called active by the depositor; / = not tested or not shown. Compounds with a hit are over-represented: about 1.2% of the library has one in this group of screens. Unless noted, no stated cut-off is given here; in the data, active means inhibition above about 9.5%; inactive means the rest.

SMILES	PLC-beta3 inh	PLC-gamma1 inh	NPR1 activator	GC-B act	PLCgamma1 ctr	PLCbeta3 conf
COC(=O)[C@]1(C)N[C@H](CN(C)C(=O)C2CCCCC2)[C@@H]2C(=O)N(Cc3ccccc3)C(=O)[C@@H]21	2	0	1	4	/	/
O=C(O)CCCN1C(=O)/C(=C\c2ccco2)SC1=S	-8	15*	-1	4	23*	-5
S=C(NC1CCCCCC1)NC1CCCC1	-5	-4	1	2	/	/
CC1CC2(CC(C)(C(=O)CSc3nc4ccccc4s3)OC2=O)C(=O)O1 (stereo not drawn)	2	-1	9	4	/	/
CCCN1CCC(NC(=O)Nc2ccc(OC)c(OC)c2)CC1	6	10*	3	-6	-4	-4
Cc1nnc(SCC(=O)Nc2ccccc2)n1CCc1ccccc1	0	0	-2	-3	/	/
CCOC(=O)C1(C)CCN1C(=O)c1ccc(-c2ccccc2)cc1 (stereo not drawn)	1	-1	2	2	/	/
COCc1cc(=O)[nH]c(=S)[nH]1	6	5	3	-3	/	/
CCC1C(=O)N(C)CCc2ccccc21 (stereo not drawn)	4	12*	5	3	5	-2
C=CCN(Cc1ccc(Cl)s1)C(=O)c1ccc(F)c(S(=O)(=O)N2CCOCC2)c1	5	80*	-5	1	0	-3
CC(=O)NCC1COc2ccccc2O1 (stereo not drawn)	-3	4	2	2	/	/
Cc1ccc(/C=C2/SC(=S)N(CCC(=O)N3CCOCC3)C2=O)cc1	-4	0	-4	1	/	/
CC1CN(c2ccc(Cl)cc2)c2nc3c(c(=O)[nH]c(=O)n3C)n2C1 (stereo not drawn)	-5	10*	11	8	-2	0
CNC(=S)N/N=C(\C)c1ccc2c(c1)OCCO2	5	15*	1	8	1	0
Cc1cc(C(=O)Nc2ccccc2N2CCOCC2)no1	-5	2	1	6	/	/
c1ccc(CO/N=C(\c2ccc(C3CC3)nc2)C2CC2)cc1	-7	2	-4	-3	/	/
COC(=O)C(CC(C)C)NC(=O)C(Cc1ccccc1)NC(=O)C1CCCN1C(=O)OC(C)(C)C (stereo not drawn)	1	0	-7	-1	/	/
O=C(Cc1ccc([N+](=O)[O-])cc1)Oc1ccccc1	2	9.7*	-12	-3	-7	-4
O=C(NCc1ccccc1)c1ccc(Cl)c(S(=O)(=O)N2CCCC2)c1	-5	1	-2	1	/	/
CCC(C)Nc1nc2c(c(=O)[nH]c(=O)n2C)n1CCCc1ccccc1 (stereo not drawn)	-4	10*	12	6	-6	-3
Cc1onc(-c2ccccc2Cl)c1C(=O)N1CCOC12CCCCC2	11*	4	-3	-5	1	4
COC(=O)[C@]12C[C@H](CC(=O)NCCc3ccccc3OC)C(=O)N(CCc3ccc(OC)c(OC)c3)C1=C[C@H](COCc1ccccc1)O[C@@H]2C	6	13*	-6	-4	-4	-1
O=C(CCc1nc(-c2ccccc2F)no1)NCCc1ccccc1F	-2	0	-2	-10	/	/
Cc1nc2ccc(S(=O)(=O)NCC(=O)NCc3ccc4c(c3)OCO4)cc2s1	12*	5	-7	-3	-8	-4
CCn1c(SCC(=O)Nc2nncs2)nnc1-c1ccco1	-5	1	3	4	/	/
SMILES	PLC-beta3 inh	PLC-gamma1 inh	NPR1 activator	GC-B act	PLCgamma1 ctr	PLCbeta3 conf
C=CC[C@@H](CC(=O)N[C@H](CO)Cc1ccccc1)C(=O)N[C@@H](C)COC(=O)[C@@H](CC=C)Cc1ccc(F)cc1	2	5	-6	-1	/	/
N#CCCn1cc(/C=N/NC(N)=S)c(-c2ccccc2)n1	-1	1	-6	-11	/	/
O=C(Cn1c(NCCCO)nc2ccccc21)c1ccc(Br)cc1	12*	7	-4	-8	1	3
CC(c1ccccc1F)n1cc(C(=O)NCCc2ccco2)nn1 (stereo not drawn)	0	-2	0	5	/	/
COC(=O)c1ccccc1NN=Nc1ccccc1[N+](=O)[O-]	13*	2	1	1	-3	0
CN(C)/C=C1/N=C(c2ccccc2)OC1=O	10	10*	-4	-9	4	10
Cc1ccc(N(C)S(=O)(=O)c2cccc(C(=O)N3CCN(Cc4ccccc4)CC3)c2)cc1	-4	11*	0	1	2	2
CCN(CC(=O)Nc1ccc2c(c1)OCCO2)C(=O)COc1cc(C)ccc1Cl	5	12*	-4	-2	-8	-2
CCOc1ccc(N2CC(C(=O)Nc3ccc(S(=O)(=O)N4CCCCC4)cc3)CC2=O)cc1 (stereo not drawn)	-7	0	1	1	/	/
COc1ccc(CCN(C)C2CCCN(C(=O)CCC(F)(F)F)C2)cc1OC (stereo not drawn)	-8	9.6*	3	-6	-1	-3
Cc1cc(C(=O)Nc2ccccc2N2CCCCC2)no1	8	9.8*	-22	3	-5	-21
COc1ccc(CC(=O)NC(C)c2nnc(SCCOc3ccc(OC)cc3)n2C)cc1 (stereo not drawn)	1	4	-5	0	/	/
Cc1cnn(-c2cc(N/N=C/c3ccccc3)ncn2)c1	/	/	-2	-2	/	/
Cc1ccc(NC(=O)c2nn(C34CC5CC(CC(C5)C3)C4)cc2[N+](=O)[O-])cc1	14*	12*	1	4	7	11*
CC1(C(=O)NS(=O)(=O)c2cccc(Cl)c2)CCN1C(=O)Cc1ccc(-c2ccccc2)cc1 (stereo not drawn)	-5	-2	7	-2	/	/
COc1cc(NS(=O)(=O)c2ccc(NC(=S)NC(=O)COc3ccccc3OC)cc2)nc(OC)n1	-4	14*	3	7	-3	-7
Cc1cnc(NC(=O)c2ccncc2)s1	-5	11*	2	2	-5	-2
CCn1cc(S(=O)(=O)Nc2ccccc2C(F)(F)F)cn1	3	0	1	4	/	/
CCOc1ccc(CNC(=O)C(=O)c2cn(CC(=O)N3CCOCC3)c3ccccc23)cc1OC	-5	1	-2	2	/	/
Nc1ccc(N2CCCCC2)c2nonc12	-9	34*	-4	0	-8	-10
Cc1ccc(N2CC(C(=O)OCC(=O)NNC(=O)c3ccccc3)CC2=O)cc1 (stereo not drawn)	-4	11*	1	-3	3	3
CCOc1ccc2c(c1)c(N=Nc1cccc(C(=O)O)c1)c(O)n2C	-1	0	-1	-2	/	/
CCOC(=O)N1CCN(Cc2cn[nH]c2-c2cc3ccccc3o2)CC1	-2	0	-3	-2	/	/
O=C(Nc1ccccc1C(=O)NCc1ccccc1)c1ccco1	-12	-10	3	3	/	/
